Source: the supplement of paper PMC11732987, “Enantioselective OTUD7B fragment discovery through chemoproteomics screening and high-throughput optimisation” (Communications Chemistry, 2025)

Experiments:
Assay in all cases: log2 ratio of Biotin-Ahx-Ub-VS probe labelling (fragment/DMSO); higher = less target engagement (more negative = stronger competition), active = hit call of the paper (q ≤ 0.05, log2 ratio ≤ -1)
Details in all cases: compound concentration: 200 uM; treatment time: 3 h
USP19 = biological target: T1, USP19 (UniProt O94966)
T1 sequence (whole entry): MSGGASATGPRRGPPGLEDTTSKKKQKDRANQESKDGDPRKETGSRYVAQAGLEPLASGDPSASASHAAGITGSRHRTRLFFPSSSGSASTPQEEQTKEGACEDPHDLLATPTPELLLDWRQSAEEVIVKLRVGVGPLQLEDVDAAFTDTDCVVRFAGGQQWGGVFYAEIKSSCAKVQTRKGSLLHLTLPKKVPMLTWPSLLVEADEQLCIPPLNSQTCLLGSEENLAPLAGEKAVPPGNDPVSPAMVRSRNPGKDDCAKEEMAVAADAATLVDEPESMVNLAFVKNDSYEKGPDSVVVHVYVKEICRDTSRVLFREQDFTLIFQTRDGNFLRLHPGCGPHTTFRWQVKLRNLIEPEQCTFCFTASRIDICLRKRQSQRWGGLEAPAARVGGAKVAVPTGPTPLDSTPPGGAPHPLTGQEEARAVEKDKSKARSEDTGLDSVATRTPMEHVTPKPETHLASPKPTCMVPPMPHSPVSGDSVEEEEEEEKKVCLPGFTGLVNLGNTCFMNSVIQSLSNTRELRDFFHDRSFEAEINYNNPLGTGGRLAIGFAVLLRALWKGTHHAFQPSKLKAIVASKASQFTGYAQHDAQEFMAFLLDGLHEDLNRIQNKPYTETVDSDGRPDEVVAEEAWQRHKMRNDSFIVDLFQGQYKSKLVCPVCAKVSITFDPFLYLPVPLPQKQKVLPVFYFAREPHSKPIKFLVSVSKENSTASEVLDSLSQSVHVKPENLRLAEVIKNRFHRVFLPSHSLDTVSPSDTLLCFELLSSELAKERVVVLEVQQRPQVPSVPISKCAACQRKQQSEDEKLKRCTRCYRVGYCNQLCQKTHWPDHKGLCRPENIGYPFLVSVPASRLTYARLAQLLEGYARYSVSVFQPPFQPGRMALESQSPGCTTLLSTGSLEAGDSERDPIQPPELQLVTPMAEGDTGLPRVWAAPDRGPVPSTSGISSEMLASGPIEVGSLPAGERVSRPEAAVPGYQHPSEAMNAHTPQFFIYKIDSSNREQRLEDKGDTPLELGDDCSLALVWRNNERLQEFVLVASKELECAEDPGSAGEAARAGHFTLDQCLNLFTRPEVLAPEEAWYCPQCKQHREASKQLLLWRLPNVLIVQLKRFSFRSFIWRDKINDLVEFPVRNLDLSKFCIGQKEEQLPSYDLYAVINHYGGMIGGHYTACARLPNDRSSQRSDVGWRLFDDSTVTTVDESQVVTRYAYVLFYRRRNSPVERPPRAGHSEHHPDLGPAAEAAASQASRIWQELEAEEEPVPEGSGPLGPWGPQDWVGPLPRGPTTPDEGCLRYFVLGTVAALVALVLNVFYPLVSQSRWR
Summary of the method: (§1)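 HEK293T lysate, 495 µg per sample in Tris/CHAPS/IGEPAL buffer with protease inhibitors, was treated in triplicate with fragment at 200 µM or vehicle for 3 h and then with Biotin-Ahx-Ub-VS at 0.5 µM final for 1 h. Labelled DUBs were NeutrAvidin-enriched, digested with LysC and trypsin, and run by diaPASEF LC-MS/MS. Spectronaut label-free quantities were global-median-normalised, and values are average log2 fragment/vehicle ratios by unpaired t-test on proteins with ≥2 unique peptides.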

USP22 = biological target: T2, USP22 (UniProt Q9UPT9)
T2 sequence (whole entry): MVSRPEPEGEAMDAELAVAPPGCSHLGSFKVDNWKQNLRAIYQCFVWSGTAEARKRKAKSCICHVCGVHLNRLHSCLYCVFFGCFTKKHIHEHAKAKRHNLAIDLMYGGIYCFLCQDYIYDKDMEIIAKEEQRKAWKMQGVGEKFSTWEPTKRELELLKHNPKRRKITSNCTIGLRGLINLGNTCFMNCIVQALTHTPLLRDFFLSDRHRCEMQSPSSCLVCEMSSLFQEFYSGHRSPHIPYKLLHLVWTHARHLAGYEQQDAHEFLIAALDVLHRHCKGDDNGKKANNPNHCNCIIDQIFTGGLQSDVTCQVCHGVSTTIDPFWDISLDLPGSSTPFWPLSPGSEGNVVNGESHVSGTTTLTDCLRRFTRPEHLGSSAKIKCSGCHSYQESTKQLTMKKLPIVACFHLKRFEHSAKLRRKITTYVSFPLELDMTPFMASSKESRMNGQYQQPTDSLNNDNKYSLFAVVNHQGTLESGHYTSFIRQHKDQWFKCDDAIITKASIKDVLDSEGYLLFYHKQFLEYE
Summary of the method: as §1

USP24 = USP24 (UniProt Q9UPU5)
Summary of the method: as §1

USP25 = biological target: T3, USP25 (UniProt Q9UHP3)
T3 sequence (whole entry): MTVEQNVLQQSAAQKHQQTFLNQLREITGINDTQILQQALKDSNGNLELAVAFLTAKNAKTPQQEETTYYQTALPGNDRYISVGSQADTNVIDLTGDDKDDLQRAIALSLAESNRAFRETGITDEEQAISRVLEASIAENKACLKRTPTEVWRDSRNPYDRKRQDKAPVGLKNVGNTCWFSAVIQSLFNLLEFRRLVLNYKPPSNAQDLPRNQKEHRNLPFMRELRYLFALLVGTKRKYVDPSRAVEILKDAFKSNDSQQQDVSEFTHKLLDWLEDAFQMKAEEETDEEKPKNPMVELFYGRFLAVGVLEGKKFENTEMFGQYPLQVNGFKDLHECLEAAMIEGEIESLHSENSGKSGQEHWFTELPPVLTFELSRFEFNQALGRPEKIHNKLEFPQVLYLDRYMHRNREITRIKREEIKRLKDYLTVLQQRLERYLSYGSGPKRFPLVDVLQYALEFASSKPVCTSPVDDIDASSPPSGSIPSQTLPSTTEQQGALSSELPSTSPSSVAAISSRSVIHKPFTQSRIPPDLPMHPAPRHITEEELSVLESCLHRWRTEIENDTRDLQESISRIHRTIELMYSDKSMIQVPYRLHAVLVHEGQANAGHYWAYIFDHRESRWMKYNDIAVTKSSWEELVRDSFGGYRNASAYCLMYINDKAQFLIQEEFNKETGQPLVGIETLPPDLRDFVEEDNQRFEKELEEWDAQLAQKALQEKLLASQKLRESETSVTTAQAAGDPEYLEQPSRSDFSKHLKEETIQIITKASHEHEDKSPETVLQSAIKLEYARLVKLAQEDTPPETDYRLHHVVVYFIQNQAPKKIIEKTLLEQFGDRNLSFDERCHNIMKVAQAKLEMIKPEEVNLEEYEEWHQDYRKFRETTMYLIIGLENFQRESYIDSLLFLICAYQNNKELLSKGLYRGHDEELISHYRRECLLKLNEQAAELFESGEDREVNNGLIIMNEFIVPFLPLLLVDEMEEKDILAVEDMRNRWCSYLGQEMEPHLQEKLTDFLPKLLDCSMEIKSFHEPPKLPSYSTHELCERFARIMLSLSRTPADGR
Summary of the method: as §1

USP28 = biological target: T4, USP28 (UniProt Q96RU2)
T4 sequence (whole entry): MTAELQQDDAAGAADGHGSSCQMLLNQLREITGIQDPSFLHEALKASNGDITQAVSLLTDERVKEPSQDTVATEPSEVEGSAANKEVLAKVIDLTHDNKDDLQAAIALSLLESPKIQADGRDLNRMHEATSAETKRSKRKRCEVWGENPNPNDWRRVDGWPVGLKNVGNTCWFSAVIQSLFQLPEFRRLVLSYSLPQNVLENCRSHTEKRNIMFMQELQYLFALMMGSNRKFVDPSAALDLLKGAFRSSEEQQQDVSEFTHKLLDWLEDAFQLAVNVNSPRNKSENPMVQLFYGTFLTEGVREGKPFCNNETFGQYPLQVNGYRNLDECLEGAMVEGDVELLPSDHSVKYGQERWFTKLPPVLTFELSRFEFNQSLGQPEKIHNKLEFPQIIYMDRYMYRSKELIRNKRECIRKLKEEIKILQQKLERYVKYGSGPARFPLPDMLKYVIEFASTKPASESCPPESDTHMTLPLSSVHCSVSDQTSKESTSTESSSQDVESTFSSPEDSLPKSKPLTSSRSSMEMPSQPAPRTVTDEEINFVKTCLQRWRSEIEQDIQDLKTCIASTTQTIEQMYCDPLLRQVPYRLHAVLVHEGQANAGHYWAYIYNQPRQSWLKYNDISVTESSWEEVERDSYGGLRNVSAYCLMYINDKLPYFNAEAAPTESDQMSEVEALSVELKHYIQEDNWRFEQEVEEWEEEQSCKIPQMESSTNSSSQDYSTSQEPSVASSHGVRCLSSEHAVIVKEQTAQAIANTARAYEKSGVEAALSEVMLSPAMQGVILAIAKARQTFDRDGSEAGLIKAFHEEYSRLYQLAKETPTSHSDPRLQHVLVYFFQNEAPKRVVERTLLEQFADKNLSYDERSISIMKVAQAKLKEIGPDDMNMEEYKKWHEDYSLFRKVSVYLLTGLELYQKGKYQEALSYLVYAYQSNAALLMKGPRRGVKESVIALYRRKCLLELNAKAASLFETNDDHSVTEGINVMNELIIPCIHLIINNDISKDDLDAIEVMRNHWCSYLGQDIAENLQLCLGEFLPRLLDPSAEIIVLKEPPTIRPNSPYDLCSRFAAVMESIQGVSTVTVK
Summary of the method: as §1

Measured: log2 ratio of Biotin-Ahx-Ub-VS probe labelling

Sequence of USP24 (Q9UPU5 whole entry): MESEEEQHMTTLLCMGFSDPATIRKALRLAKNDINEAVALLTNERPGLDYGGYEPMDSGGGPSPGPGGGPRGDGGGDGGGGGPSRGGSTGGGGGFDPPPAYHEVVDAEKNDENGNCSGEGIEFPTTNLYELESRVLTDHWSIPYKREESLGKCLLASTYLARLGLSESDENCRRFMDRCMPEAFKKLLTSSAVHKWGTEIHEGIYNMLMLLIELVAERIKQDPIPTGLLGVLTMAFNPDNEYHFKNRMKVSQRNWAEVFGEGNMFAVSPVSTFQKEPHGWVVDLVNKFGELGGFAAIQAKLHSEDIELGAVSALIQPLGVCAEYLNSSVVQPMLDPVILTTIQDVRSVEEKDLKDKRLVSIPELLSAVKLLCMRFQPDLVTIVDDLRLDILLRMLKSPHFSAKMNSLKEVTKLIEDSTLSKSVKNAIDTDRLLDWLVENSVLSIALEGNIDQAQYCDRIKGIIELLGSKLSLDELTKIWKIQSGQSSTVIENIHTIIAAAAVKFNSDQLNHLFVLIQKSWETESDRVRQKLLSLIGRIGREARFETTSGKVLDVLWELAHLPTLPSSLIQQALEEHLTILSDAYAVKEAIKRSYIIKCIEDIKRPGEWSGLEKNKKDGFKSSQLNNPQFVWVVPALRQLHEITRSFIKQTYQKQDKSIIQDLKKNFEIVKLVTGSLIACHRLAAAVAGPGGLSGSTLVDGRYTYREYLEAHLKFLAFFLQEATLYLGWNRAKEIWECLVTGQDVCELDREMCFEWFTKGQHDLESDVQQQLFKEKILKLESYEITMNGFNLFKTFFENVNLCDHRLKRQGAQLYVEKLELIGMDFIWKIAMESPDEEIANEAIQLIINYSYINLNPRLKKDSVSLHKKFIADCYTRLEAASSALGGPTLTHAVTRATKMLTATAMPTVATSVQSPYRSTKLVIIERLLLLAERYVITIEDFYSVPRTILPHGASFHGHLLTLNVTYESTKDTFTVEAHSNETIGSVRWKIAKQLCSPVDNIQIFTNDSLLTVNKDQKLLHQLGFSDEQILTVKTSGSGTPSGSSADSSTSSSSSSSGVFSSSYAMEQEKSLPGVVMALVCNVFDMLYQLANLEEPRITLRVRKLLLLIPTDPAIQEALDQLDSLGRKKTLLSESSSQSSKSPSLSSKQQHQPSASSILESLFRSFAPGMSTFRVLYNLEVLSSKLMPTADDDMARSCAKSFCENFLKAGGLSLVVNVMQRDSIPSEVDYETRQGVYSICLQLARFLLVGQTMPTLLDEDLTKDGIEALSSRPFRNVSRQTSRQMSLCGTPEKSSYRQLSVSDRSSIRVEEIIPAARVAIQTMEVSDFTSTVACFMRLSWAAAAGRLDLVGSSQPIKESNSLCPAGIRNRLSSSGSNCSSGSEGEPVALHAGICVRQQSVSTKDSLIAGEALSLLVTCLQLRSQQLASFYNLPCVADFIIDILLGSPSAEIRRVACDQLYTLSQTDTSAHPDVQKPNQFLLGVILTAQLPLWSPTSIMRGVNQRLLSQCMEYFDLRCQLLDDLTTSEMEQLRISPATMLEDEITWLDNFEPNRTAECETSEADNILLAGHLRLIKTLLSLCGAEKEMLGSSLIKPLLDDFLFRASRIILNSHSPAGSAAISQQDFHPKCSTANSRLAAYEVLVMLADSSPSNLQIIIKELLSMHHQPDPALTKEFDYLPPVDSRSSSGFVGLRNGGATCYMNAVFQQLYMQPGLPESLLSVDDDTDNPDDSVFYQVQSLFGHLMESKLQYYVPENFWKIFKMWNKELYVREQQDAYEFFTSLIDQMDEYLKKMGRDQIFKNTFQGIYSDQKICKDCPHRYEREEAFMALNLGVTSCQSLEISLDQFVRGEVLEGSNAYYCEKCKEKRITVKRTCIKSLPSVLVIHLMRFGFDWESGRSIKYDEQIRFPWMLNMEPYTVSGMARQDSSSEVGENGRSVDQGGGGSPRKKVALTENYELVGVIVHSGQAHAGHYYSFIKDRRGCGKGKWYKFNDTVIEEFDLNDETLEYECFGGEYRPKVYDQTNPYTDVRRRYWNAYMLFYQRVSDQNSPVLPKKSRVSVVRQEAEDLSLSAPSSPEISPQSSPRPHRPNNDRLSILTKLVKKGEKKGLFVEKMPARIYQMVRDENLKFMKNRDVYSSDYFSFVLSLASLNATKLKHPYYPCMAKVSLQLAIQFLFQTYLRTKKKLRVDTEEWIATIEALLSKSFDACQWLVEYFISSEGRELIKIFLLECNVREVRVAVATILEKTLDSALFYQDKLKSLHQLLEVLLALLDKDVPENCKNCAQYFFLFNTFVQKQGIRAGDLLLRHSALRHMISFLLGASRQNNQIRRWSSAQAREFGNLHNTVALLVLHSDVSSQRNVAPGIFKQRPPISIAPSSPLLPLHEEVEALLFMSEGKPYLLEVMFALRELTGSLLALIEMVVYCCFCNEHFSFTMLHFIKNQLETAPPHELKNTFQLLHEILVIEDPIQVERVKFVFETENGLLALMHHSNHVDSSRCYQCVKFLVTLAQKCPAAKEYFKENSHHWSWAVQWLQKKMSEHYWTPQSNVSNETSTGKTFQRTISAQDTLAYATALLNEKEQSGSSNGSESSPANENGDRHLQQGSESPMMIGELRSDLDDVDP

O=C(CCl)N1CCCC2CCCCC21 (stereo not given)
inactive: USP19 -0.188 | USP22 -0.0228 | USP24 -0.697 | USP25 -0.193 | USP28 -0.333
